For part of these data: Entries with a potency or affinity are not part of this list.

Parameters in all cases: scale not given: direction of the effect not stated beside the values
Experiment [1] concerns the target Protein translocase subunit SecA (Escherichia coli (strain K12)) (UniProt P10408). Nature of the experiment: Assay to Identify E. coli SecA ATPase Inhibitors. The note with it: 30 µM. The experiment is classed as functional.
In experiment [2] the target is T1, Ubiquitin-activating enzyme e1, putative (Leishmania donovani (strain BPK282A1)) (UniProt E9BSI1).
T1 sequence (whole entry): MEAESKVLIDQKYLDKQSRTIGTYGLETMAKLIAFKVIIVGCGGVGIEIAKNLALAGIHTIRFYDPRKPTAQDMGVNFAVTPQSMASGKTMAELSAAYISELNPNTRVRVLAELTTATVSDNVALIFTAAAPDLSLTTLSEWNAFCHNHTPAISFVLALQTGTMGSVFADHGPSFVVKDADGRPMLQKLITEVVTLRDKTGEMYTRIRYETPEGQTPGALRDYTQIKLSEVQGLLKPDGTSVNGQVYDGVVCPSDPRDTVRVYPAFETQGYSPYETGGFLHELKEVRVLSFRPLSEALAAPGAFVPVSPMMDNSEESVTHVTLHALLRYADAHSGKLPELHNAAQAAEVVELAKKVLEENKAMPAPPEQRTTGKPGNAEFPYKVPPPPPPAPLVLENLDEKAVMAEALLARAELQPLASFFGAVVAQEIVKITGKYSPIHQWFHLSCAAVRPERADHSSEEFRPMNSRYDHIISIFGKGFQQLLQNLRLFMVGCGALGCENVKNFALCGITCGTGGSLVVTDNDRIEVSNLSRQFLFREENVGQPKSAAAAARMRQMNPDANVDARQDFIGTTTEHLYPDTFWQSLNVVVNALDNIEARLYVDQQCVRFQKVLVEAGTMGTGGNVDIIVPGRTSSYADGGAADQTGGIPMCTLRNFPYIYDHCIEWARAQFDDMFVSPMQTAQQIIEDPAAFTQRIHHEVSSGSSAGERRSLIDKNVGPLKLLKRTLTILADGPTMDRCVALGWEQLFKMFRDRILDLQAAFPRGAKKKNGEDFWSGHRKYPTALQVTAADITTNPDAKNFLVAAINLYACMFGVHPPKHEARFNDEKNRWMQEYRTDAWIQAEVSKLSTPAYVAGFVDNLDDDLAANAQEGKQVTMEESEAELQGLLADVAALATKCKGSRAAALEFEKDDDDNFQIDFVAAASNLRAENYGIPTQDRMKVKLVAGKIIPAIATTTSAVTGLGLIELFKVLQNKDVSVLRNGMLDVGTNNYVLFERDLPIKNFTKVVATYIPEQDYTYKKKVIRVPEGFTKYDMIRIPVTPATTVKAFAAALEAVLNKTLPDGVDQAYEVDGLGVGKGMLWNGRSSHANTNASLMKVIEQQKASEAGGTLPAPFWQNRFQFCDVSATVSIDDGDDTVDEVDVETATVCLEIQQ
The experiment can be described thus: Leishmania donovani Ubiquitin Activating Enzyme (LdE1). The note with it: 30 µM. It counts as functional.

Experiment [3] has as its target AMP-activated protein kinase, AMPK (Homo sapiens) (UniProt P54646+O43741+P54619+Q9UGJ0+Q9Y478+Q13131+Q9UGI9). Nature of the experiment: AMP-dependent Kinase enzyme assay. An in vitro enzyme assay that detects ADP turnover that is directly proportional to AMPK activity. This uses naive AMPK that is activated during the assay with MK-8722. The experiment is classed as functional. The note with it: 30 µM.

Experiment [4] deals with Sialic acid-binding Ig-like lectin 9 (Homo sapiens) (UniProt Q9Y336). The experiment can be described thus: Hs-Siglec9 ALPHAscreen SOP 20170721. The conditions noted are these: 10 µM. (In general: In Alpha technology, singlet oxygen from a donor bead excites a nearby acceptor bead.)
Sialic acid-binding Ig-like lectin 9 (Homo sapiens), sequence (Q9Y336 whole entry): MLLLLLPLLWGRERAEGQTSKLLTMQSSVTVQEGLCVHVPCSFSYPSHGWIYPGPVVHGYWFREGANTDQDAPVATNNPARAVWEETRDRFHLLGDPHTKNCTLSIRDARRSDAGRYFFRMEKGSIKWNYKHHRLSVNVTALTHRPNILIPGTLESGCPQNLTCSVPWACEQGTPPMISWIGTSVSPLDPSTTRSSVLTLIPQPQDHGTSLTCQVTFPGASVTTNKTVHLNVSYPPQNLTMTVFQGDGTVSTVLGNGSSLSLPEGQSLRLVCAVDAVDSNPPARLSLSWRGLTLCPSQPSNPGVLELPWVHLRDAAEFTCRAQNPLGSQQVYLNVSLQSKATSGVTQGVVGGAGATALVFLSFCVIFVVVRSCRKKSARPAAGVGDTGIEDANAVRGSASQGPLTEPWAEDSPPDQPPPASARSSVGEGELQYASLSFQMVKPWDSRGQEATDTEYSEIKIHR
Experiment [5] has as its system Trypanosoma cruzi. Nature of the experiment: Trypanosoma cruzi phosphomannomutase and mannose-1-phosphate guanylyltransferase assay. The experiment is classed as functional. The note with it: 10 µM.
Experiment [6] addresses T2, Arginase-2, mitochondrial (Homo sapiens) (UniProt P78540).
T2 sequence (whole entry): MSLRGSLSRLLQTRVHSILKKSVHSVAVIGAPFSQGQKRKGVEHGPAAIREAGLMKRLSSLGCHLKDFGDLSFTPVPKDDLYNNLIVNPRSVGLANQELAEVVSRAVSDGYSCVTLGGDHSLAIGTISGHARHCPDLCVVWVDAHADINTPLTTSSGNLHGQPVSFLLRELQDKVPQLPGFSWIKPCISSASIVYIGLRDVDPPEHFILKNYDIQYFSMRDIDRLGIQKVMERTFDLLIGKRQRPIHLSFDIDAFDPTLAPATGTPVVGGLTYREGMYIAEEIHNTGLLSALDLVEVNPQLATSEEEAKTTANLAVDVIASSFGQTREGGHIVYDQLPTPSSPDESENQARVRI
The experiment can be described thus: in vitro enzyme assay to detect the production of urea directly proportional to the activity of Arginase II. Also: in the data most compounds retested in dose-response had high values. The conditions noted are these: 33.3 µM. It counts as functional.

Experiment [7] has as its target T3, Proteasome subunit beta (Trypanosoma cruzi) (UniProt O96673).
T3 sequence (whole entry): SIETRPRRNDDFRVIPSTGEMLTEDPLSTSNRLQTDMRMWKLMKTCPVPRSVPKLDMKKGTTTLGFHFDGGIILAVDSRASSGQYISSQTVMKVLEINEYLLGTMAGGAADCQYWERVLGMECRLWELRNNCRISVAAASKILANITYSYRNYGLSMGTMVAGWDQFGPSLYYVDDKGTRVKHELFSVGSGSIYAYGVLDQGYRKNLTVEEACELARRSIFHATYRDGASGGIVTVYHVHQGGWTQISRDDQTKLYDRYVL
Nature of the experiment: Trypanosoma cruzi proteasome chymotrypsin-like activity (TcProtChymo) assay. Also: in the data most compounds retested in dose-response had high values. The experiment is classed as functional. The note with it: 9.37 µM.

Experiment [8] is filed under the species Homo sapiens. The experiment can be described thus: To identify inhibition of the IFN signalling (Jak-Stat) pathway via expression of an eGFP reporter gene under the control of an IFN-stimulated response element (ISRE) containing MxA promoter. It counts as functional. The note with it: 30 µM.
Experiment [9] deals with T4, Tyrosyl-tRNA synthetase, putative (Trypanosoma cruzi (strain CL Brener)) (UniProt Q4DSP6).
T4 sequence (whole entry): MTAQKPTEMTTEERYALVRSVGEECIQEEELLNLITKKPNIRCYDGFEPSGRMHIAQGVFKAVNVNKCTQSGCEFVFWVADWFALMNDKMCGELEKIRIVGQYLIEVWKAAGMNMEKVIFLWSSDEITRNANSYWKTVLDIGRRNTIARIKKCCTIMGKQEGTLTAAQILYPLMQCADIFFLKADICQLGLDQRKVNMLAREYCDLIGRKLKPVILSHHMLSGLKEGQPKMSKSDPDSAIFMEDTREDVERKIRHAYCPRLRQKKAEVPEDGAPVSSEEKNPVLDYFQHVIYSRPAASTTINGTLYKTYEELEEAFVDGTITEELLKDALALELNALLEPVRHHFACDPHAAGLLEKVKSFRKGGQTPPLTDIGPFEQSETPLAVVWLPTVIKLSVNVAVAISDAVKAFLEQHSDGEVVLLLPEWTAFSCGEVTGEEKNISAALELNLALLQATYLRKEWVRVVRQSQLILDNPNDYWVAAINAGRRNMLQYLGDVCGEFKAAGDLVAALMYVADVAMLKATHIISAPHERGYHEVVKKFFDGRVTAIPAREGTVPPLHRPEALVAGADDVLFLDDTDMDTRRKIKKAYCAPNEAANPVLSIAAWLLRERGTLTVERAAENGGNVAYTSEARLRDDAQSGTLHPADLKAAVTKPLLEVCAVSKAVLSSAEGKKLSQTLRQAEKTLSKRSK
The experiment can be described thus: Trypanosoma cruzi tyrosyl tRNA synthetase (TcYRS) _High Tyrosine SOP. Also: in the data most compounds retested in dose-response had high values. The experiment is classed as functional. The conditions noted are these: 30 µM.

For experiment [10], the target named is T4, Tyrosyl-tRNA synthetase, putative (Trypanosoma cruzi (strain CL Brener)). The experiment can be described thus: Trypanosoma cruzi tyrosyl tRNA synthetase (TcYRS) SOP. The experiment is classed as functional. The conditions noted are these: 30 µM.
Experiment [11] addresses Chromo domain-containing protein 1 (Saccharomyces cerevisiae (strain ATCC 204508 / S288c) (Baker's yeast)) (UniProt P32657). Nature of the experiment: ScCHD-1 Enzyme Inhibition Assay. Also: in the data most compounds retested in dose-response had high values. It counts as functional. The note with it: 30 µM.

Chromo domain-containing protein 1 (Saccharomyces cerevisiae (strain ATCC 204508 / S288c) (Baker's yeast)), sequence (P32657 whole entry, the tested form may be a part): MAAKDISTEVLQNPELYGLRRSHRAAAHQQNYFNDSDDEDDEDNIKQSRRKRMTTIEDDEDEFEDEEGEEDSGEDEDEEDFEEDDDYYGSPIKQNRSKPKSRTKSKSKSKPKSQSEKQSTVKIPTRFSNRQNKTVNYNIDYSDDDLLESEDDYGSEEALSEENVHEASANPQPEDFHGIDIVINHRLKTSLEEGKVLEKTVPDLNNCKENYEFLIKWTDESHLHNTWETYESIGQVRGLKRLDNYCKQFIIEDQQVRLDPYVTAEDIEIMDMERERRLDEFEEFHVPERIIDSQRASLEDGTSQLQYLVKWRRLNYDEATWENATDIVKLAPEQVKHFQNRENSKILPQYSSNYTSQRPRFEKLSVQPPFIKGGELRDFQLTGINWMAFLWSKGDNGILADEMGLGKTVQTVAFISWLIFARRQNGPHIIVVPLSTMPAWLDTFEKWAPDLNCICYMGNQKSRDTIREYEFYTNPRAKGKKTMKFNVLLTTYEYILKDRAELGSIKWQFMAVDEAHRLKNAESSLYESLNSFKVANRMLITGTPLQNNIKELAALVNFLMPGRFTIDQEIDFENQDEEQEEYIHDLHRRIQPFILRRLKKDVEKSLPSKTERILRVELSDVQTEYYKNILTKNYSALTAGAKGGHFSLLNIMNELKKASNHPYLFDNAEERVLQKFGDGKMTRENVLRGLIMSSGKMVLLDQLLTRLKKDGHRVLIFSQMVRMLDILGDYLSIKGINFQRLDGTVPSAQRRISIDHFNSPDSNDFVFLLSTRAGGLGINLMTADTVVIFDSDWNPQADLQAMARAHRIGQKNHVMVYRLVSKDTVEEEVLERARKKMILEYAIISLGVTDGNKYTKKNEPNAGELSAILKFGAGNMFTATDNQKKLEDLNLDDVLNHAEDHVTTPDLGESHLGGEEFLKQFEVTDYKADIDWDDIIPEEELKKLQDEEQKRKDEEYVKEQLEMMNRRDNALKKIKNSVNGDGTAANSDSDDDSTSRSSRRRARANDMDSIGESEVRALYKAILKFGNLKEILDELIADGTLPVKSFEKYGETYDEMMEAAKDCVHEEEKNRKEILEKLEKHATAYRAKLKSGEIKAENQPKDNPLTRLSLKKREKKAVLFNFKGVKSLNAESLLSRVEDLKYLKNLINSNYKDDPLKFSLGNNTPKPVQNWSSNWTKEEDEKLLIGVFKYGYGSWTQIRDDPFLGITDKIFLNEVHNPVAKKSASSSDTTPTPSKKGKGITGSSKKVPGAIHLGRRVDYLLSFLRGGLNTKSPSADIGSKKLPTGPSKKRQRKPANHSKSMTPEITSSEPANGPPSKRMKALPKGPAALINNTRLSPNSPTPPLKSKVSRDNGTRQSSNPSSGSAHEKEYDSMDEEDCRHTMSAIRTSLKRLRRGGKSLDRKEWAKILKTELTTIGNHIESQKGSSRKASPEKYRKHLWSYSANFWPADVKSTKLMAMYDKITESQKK
Protein translocase subunit SecA (Escherichia coli (strain K12)), sequence (P10408 whole entry): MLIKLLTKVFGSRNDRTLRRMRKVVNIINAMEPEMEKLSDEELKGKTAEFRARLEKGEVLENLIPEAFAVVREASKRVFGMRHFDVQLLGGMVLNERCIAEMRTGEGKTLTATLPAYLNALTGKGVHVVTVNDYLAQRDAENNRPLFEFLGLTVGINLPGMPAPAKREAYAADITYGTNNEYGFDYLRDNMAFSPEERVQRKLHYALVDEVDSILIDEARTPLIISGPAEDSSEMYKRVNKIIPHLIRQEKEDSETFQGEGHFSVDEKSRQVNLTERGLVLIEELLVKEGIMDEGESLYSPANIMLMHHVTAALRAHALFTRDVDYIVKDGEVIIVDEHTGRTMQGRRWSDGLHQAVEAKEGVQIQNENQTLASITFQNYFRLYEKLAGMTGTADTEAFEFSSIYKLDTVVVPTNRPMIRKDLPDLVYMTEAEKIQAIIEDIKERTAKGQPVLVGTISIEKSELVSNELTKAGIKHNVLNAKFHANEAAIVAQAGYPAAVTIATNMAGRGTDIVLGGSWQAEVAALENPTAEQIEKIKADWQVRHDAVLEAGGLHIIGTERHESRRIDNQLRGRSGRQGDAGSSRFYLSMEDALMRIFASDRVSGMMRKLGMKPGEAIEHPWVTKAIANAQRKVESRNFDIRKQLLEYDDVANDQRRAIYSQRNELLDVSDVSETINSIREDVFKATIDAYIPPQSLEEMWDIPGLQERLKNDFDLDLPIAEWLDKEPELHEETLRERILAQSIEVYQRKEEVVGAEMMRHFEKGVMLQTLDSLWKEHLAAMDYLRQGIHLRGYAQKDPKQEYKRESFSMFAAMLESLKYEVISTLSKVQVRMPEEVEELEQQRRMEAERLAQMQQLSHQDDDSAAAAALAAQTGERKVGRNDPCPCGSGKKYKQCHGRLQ

Consider `O=C(COc1ccc2c(c1)CCC2)N1CCOCC1c1ncon1` (centres undefined), for which the Percent Effect in [1] is -2.91%; in experiment [2], 2.7%; in experiment [3], -3.96%; in experiment [4], -4.39%; in experiment [5], -4.62%; in experiment [6], 1.2%. Moreover, the Percent Effect in [7] is -1.62%; in experiment [8] it was 13.6%; in [9], 4.43%; in experiment [10] it was 6.17%; in experiment [11], -2.72%.
Consider `CCn1cc(CN2CCCC(CO)(CCc3ccccc3)C2)c(C)n1` (centres undefined), for which the Percent Effect in experiment [1] is -3.86%; in experiment [2], 8.11%; in [3], -1.51%; in experiment [4] it was 28.3%; in [5], 5.18%; in experiment [6], 18.1%. Also, the Percent Effect in experiment [7] was 12.1%; in [8], -7.2%; in [9], 0%; in experiment [10], 11.1%; in experiment [11] it was -12.5%.
As to `COCc1cccc(NC(C)C(=O)N(C)Cc2cccc(F)c2)c1` (centres undefined), the Percent Effect in experiment [1] was -7.47%; in experiment [2] it was -2.7%; in experiment [3] it was -1.66%; in [4] it was -7.46%; in experiment [5] it was -3.23%; in [6], -0.744%. Further, the Percent Effect is 6.44% in experiment [7]; -12.8% in experiment [8]; 1.07% in [9]; 1.24% in experiment [10]; -5.78% in experiment [11].
As for `CC[C@@]1(O)CCN(C(=O)c2ccc(SC)cc2)C[C@H]1O`, the Percent Effect in experiment [1] was -4.3%; in experiment [2], 4.17%; in experiment [3], 0.43%; in [4] it was 1.71%; in experiment [5], 6.9%; in experiment [6], -0.442%. The Percent Effect in experiment [7] is 10.9%; in experiment [8] it was 3.45%; in experiment [9] it was 4.21%; in experiment [10] it was 5.13%; in experiment [11] it was -3.41%.
`O=C1CC(NCc2ccncc2)CN1Cc1cccc(F)c1` (centres undefined): the Percent Effect in experiment [1] was -3.06%; in experiment [2], -2.7%; in [3], -0.958%; in experiment [4], 0.392%; in experiment [5], -2.9%; in experiment [6], -2.86%. Also, the Percent Effect was 11.6% in experiment [7]; -9.68% in experiment [8]; 1.59% in experiment [9]; 2.44% in experiment [10]; -0.358% in [11].
Regarding `O=C(N[C@@H]1CN(c2ncccn2)[C@@H]2CCCO[C@@H]21)c1cnccn1`, the Percent Effect in experiment [1] was -3.44%; in experiment [2], 2.67%; in [3] it was 2.76%; in [4], 2.22%; in experiment [5] it was 0.772%; in experiment [6] it was -38.9%. Also, the Percent Effect in [7] was 9.91%; in experiment [8] it was -16.7%; in experiment [9] it was 6.25%; in [10], 20%; in [11] it was -7.55%.
In the case of `COc1ccccc1OCc1cc(C(=O)N2CCN[C@H](C)C2)n[nH]1`, the Percent Effect in [1] was -4.07%; in [2] it was 8.11%; in [3], -4.98%; in experiment [4], 25.9%; in experiment [5], 4.63%; in experiment [6], 2.38%. Moreover, the Percent Effect in experiment [7] was 27.4%; in [8], 3.54%; in [9] it was 1.59%; in [10], 12.2%; in experiment [11], -8.49%.
Turning to `O=C(Cc1ccc2c(c1)OCCO2)N1CCCC(n2ccnc2)C1` (centres undefined), the Percent Effect is -8.71% in [1]; 5.2% in [2]; -7.38% in experiment [3]; -6.56% in [4]; 10.7% in experiment [5]; -3.58% in experiment [6]. Besides, the Percent Effect is 4.77% in experiment [7]; 2.67% in experiment [8]; 1.91% in experiment [9]; 11.8% in [10]; -24.2% in experiment [11].
On to `Cc1cccc(CN2CCc3c(nc(N4CCCCC4C)[nH]c3=O)C2)n1` (centres undefined), for which the Percent Effect in experiment [1] was -3.88%; in [2] it was 4.05%; in [3] it was 13%; in experiment [4] it was 7.92%; in [5], -3.36%; in experiment [6], 0.232%. Moreover, the Percent Effect in experiment [7] worked out at 9.36%; in experiment [8], 13.8%; in experiment [9] it was 7.53%; in experiment [10], 9.09%; in experiment [11] it was 2.2%.

For the origin of these results see ChEMBL document CHEMBL3988442, “University of Dundee, Small-Polar-MMV Screening Library” (2021).
